# Results as given in PubChem BioAssay.
# “And” between values parts separate entries of the source, which are not always exact repeats. Identical values can stand only once. The source made the active and inactive calls.
# How the values were obtained:
# [1] = target: Albumin (Bos taurus) (UniProt P02769); test: compounds binding labelled BSA control protein – biochemical, small-molecule microarray, Alexa647 label, 635/667 nm fluorescence, artefact control for SMM control protein annotation, profiling panel (AID 1118); conditions: BSA-A647 binding, fluorescence 635 nm, higher = more signal;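 also: score merges 667 nm emission intensity and signal-to-noise per printed compound spot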
# [2] = probe aXIP binding to arrayed compounds – biochemical, NeuroSMM set, 635/667 nm fluorescence, primary screen (AID 1119); conditions: small-molecule microarray, higher = more signal, called active from +8 up or from −8 down;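 also: probe is the protein aXip251-270 applied at 1 µg/mL to compound-printed slides; binding of probe to printed compounds measured as 667 nm fluorescence plus signal to noise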
# [3] = probe aNOTCH3 binding on compound microarray – biochemical, small-molecule microarray, 635/667 nm fluorescence, primary screen (AID 1120); conditions: higher = more signal;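 also: probe is a biotin-tagged antibody raised against NOTCH3 rather than NOTCH3 protein; score merges spot fluorescence near 667 nm with spot signal to noise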
# [4] = probe aNOTCH2 binding on compound microarray – biochemical, small-molecule microarray, 635/667 nm fluorescence, primary screen (AID 1121); conditions: higher = more signal;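 also: score merges feature fluorescence read at 667 nm with its signal to noise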
# [5] = target: Carbonic anhydrase 2 (Homo sapiens) (UniProt P00918); test: compounds binding carbonic anhydrase 2 – biochemical, small-molecule microarray, Alexa647-labelled CAII, profiling panel (AID 1122); conditions: CAII-A647 binding fluorescence, higher = more signal
# [6] = COS7 lysate on small-molecule microarray, probe aHis, 635 nm (AID 1123); conditions: COS7 cell lysate, fluorescence, higher = more signal;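 also: z-score combines 667nm fluorescence intensity with signal-to-noise per printed compound spot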
# [7] = probe aLAP1 signal on lysate-treated microarray – cell lysate, small-molecule microarray, COS7 lysate, primary screen (AID 1124); conditions: probe aLAP1, fluorescence, higher = more signal;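 also: lysate comes from COS7 cells expressing LAP1 and is applied at 0.3 µg/mL; score merges spot fluorescence near 667 nm with signal-to-noise over triplicate slides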
# [8] = system: Sam68 (KHDRBS1); test: compounds binding KHDRBS1 protein – biochemical, small-molecule microarray, 635 nm fluorescence, primary screen (AID 1125); conditions: higher = more signal;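 also: score merges 667 nm channel intensity with signal to noise over triplicate slides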
# [9] = system: Chordin-like protein 2 (CHRDL2); test: compounds binding chordin-like 2 – biochemical, small-molecule microarray, 635 nm fluorescence, primary screen (AID 1126); conditions: fluorescence 635 nm, higher = more signal;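 also: printed compound slides probed with Chrdl2 protein at 4 µg/mL for 1 h at 4 C; score merges 667 nm emission intensity with signal to noise over three replicate slides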
# [10] = target: Concanavalin-A (Canavalia ensiformis) (UniProt P02866); test: compounds binding concanavalin A lectin – biochemical, small-molecule microarray, Alexa647 label, 635 nm, artefact control for SMM control protein annotation, primary screen (AID 1127); conditions: ConA-A647 binding fluorescence, higher = more signal;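 also: z combines 667 nm emission intensity with signal-to-noise across three replicate slides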
# Concanavalin-A (Canavalia ensiformis), sequence (P02866 whole entry, looked up): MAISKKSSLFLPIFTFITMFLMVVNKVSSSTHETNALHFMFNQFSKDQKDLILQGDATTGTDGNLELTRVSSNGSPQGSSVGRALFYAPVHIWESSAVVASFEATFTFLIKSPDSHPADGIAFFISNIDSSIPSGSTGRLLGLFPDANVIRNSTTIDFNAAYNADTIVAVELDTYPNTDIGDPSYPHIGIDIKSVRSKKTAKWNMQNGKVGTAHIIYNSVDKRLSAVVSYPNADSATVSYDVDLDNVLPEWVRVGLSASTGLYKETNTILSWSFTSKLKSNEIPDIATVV
# Albumin (Bos taurus), sequence (P02769 whole entry, looked up): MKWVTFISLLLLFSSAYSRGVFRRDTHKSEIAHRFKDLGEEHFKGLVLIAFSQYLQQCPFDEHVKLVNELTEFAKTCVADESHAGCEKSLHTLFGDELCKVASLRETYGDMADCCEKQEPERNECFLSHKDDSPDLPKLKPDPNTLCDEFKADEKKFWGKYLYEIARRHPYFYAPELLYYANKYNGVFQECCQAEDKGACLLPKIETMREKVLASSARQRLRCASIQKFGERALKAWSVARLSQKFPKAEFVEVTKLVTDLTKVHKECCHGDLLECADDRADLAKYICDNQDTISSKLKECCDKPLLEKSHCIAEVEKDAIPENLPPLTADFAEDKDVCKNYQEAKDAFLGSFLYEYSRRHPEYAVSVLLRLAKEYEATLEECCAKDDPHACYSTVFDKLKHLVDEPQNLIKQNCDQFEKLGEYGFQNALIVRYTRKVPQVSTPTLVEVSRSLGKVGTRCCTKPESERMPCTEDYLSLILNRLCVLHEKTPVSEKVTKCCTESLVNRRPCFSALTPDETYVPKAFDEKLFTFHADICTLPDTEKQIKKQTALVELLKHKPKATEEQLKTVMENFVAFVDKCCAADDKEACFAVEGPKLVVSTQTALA
Structure (SMILES),composite z-score [1],composite Z-score [2],composite z-score [3],composite z-score [4],composite z-score [5],composite z-score [6],composite z-score [7],composite z-score [8],composite z-score [9],composite z-score [10]
C#CCCCON=C1C[C@@H](O)[C@@H](O)[C@@H]2[C@@H]3C(=O)N(C4CCCCC4)C(=O)[C@@H]3CC[C@H]12,0.691,-0.393 (inactive),-0.0006,-0.11,0.508,0.186,0.806,0.866,-0.133,1.15
C=CCN(Cc1ccccc1)C(=O)C1N(CCOCCO)C(=O)C2C(C(=O)O)C3C=CC21O3 (stereo not given),-1.03 and 0.202,-0.124 (inactive) and 0.217 (inactive),-0.611 and -0.41,-0.0984 and -0.183,0.903 and 0.881,1.33 and -1.28,1.24 and -0.375,-0.604 and -0.238,-3.42 and -2.87,-1.05 and -0.374
C=CCN(C(=O)C1N(C(C)(C)CO)C(=O)C2C(C(=O)O)C3C=CC21O3)c1ccc(OC)cc1 (stereo not given),-0.821 and -2.22,1.39 (inactive) and -0.174 (inactive),-0.383 and -0.578,-0.154 and -0.147,0.548 and 0.314,0.0457 and -0.218,0.995 and -0.102,-0.718 and -1.28,-4.67 and -4.11,-0.79 and -1.96
C[C@@H]1CC[C@H]2C(=O)NC[C@@H](O)CN2[C@H]1c1ccc(Br)cc1,0.446 and -0.624,-0.312 (inactive) and 0.171 (inactive),-0.0598 and -0.207,-0.14 and -0.046,0.702 and -0.138,0.703 and 0.229,-0.172 and -0.0957,-0.46 and 0.119,-0.119 and 0.127,0.407 and -0.416
C=C[C@H](C)[C@@H](O)c1ccc(OCCO)cc1,0.746 and -0.0233,-0.288 (inactive) and -0.162 (inactive),-0.494 and -0.481,-0.238 and -0.14,0.743 and 0.6,-0.135 and -0.25,-1.16 and -0.0942,-1.42 and -0.873,-1.32 and -0.668,-1.1 and -0.494
CCCCCN1CC=CC23O[C@@H]4C=CCCOC(=O)C4[C@H]2C(=O)N(C(C)CO)[C@@H]3C1=O (stereo not given in full),0.345 and -0.098,-0.0812 (inactive) and -0.45 (inactive),-0.536 and -0.0416,-0.475 and -0.181,0.792 and 0.844,0.654 and 1.55,0.114 and 0.885,0.656 and 0.708,-0.397 and -0.845,-0.0729 and 0.147
O=C1C[C@]2(c3ccc([N+](=O)[O-])cc3)C(=O)N(Cc3ccccc3)c3cc(CO)ccc3[C@H]2N1C1CCCCC1,-0.047 and -0.118,0.285 (inactive) and -0.0345 (inactive),-0.0627 and 0.13,-0.179 and 0.0118,0.272 and 0.439,0.366 and 1.14,0.679 and -0.627,0.802 and 0.377,-0.468 and 0.393,0.28 and 0.772
COC(=O)[C@@]1(Cc2ccccc2)[C@H]2c3cc(C(=O)N(C)C)n(Cc4ccc(C)c(F)c4F)c3C[C@H]2CN1C(=O)c1ccccc1,0.821 and 0.859,0.392 (inactive) and -0.26 (inactive),0.141 and 1.27,0.106 and -0.0977,0.72 and 0.653,2.51 and 2.94,0.289 and 0.612,0.998 and 1.34,-1.32 and -0.528,0.201 and 1.18
C=C(C)C(=O)OC[C@@H]1CN2[C@@H](CC[C@@H](C)[C@@H]2c2ccc(Br)cc2)C(=O)O1,0.635,-0.0665 (inactive),-0.127,-0.153,0.195,0.774,0.937,1.16,0.426,0.363
CCOC(=O)C[C@H]1[C@H](OC(=O)c2ccccc2-c2ccccc2)[C@@H](NC(=O)Cc2ccc(OC)cc2)c2cc(OCCCO)ccc2N1C(=O)Cc1ccc(OC)cc1,0.56 and -0.0815,0.376 (inactive) and -0.265 (inactive),0.23 and 0.0762,0.0922 and -0.189,0.285 and -0.324,0.324 and 0.46,0.621 and -0.153,0.821 and -0.28,-0.362 and -0.24,0.712 and -1.55
C=CCN(Cc1ccccc1)C(=O)C1N(c2ccc(CCO)cc2)C(=O)C2C(C(=O)O)C3C=CC21O3 (stereo not given),-1.88 and -0.419,-0.364 (inactive) and -0.371 (inactive),-0.393 and -0.575,-0.201 and 0.0434,0.942 and 0.937,-0.361 and -0.701,-0.418 and -0.931,-1.15 and -1.08,-1.61 and -3.84,-1.82 and -1.97
C=CCN(C(=O)C1N(c2c(Cl)cccc2CO)C(=O)C2C(C(=O)O)C3C=CC21O3)C(C)(C)C (stereo not given),0.393 and -0.872,0.0388 (inactive) and -0.166 (inactive),-0.479 and -0.47,-0.253 and -0.185,0.791 and -0.713,-0.556 and -0.856,-0.0145 and -0.779,-1.2 and -2.06,-2.06 and -2.92,-1.09 and -0.331
COC(=O)C1=C(C)N(Cc2ccccc2)C2=C(C(C)=O)C[C@@](O)(C(=O)OC)C(=O)N2[C@@H]1c1ccccc1,0.838 and 0.336,0.397 (inactive) and 0.38 (inactive),-0.0895 and 0.0597,-0.0921 and -0.118,0.84 and 0.766,0.463 and -0.221,0.0922 and -0.421,1.24 and -0.523,0.571 and 0.377,-0.0847 and -0.495
CCC[C@@H]1C[C@@]1(CCC)[C@@H](NC(=O)c1ccc(-c2ccccc2)cc1)c1cccc(Cl)c1,-0.0449 and 0.93,-0.281 (inactive) and -0.599 (inactive),1.31 and -0.0569,0.723 and 0.0809,0.305 and 0.812,2.51 and 1.41,0.421 and -0.244,-0.546 and 0.593,0.844 and -0.561,-1.47 and 0.217
